These results are taken from PubChem BioAssay AID1578 (Sanford-Burnham Center for Chemical Genomics, 2009).

Broadly, the inhibition is the drop in the measured response relative to a control, in per cent.

Among all 290,000 compounds or so, about 3,000 (1%) were called active. Rule as the data show it: active = inhibition mostly above about 36% (no sharp cut-off); inactive = mostly below about 34%. For the sample, actives were picked, then their nearest neighbours and some compounds at random.

The nature of this test: NOD1 signaling inhibitors, primary screen, cell-based, luminescence, uHTS (AID 1578).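 Also: HEK-293T reporter cells stimulated with the NOD1 agonist gamma-tri-DAP.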 As to conditions: NOD1-driven NF-kB luciferase reporter cells, at 4 µM, stronger effect = higher value. Background: A reporter such as luciferase makes a cellular process visible.
Take `COCc1cc(C2C(C(=O)c3ccco3)=C(O)C(=O)N2CCOCCO)ccc1O` (centres undefined): the inhibition is -32.2% (inactive).
Take `COCc1cc(C)nc(SCc2ccc([N+](=O)[O-])cc2)c1C#N`: the inhibition is 9.9% (inactive).
For `Nc1ccc(-c2nc3ccc(N)cc3s2)cc1` the value was -7.4% (inactive); for `O=S(=O)(c1ccccc1)c1ncc(C(F)(F)F)cc1O`, -25.1% (inactive); for `COc1ccc(/C=C/C(=O)O/N=C(\N)c2cccnc2)cc1OC`, -10% (inactive).
With `O=C(NCCOc1ccc(Cl)cc1)c1ccc2ccccc2n1`, the inhibition was -22.8% (inactive).
As to `COCCn1c(=NC(=O)/C=C/c2ccccc2)sc2cc(NC(C)=O)ccc21`, the inhibition was -16.2% (inactive).
For `COc1ncnc2c1oc1nc(C(C)C)c3c(c12)CC(C)(C)OC3` the value was -12.3% (inactive); for `O=C(N/N=C/c1c(O)n(Cc2ccccc2)c(=O)c2ccccc12)c1cccnc1`, -5.8% (inactive).
As for `COc1ccc(-c2nc3ccccc3s2)cc1`, the inhibition was -35.3% (inactive).
Take `CN=c1scc(-c2ccccc2F)n1/N=C/c1ccc[nH]1`: the inhibition is 101% (active).
Take `C=C(C)c1cccc(C(C)(C)NC(=O)Nc2cc(C)ccc2OC)c1`: the inhibition is -33% (inactive).
For `COC(=O)c1ccc(NC(=O)NCCCl)cc1`, the inhibition was -34.1% (inactive).
Take `COC(=O)c1nn(-c2ccc3c(c2)CCN3C(C)=O)cc1O`: the inhibition was 78.5% (active).
As for `Cc1ccc(C2(C)NC(=O)N(CC(=O)Nc3cc(S(=O)(=O)N(C)C)ccc3C)C2=O)cc1` (centres undefined), the inhibition is -19.4% (inactive).
As to `COc1ccc(/C=N/NC(=O)CSCc2ccc([N+](=O)[O-])cc2)cc1OC`, the inhibition is -10.4% (inactive).
In the case of `CCN1CCN(Cc2ccc(NC(=O)c3ccc(C)c(NC(=O)C(=O)c4c[nH]c5ccccc45)c3)cc2C(F)(F)F)CC1`, the inhibition is 67.1% (active).
With `Cc1cccc(N=C2NN=C(c3ccc4c(c3)OCCO4)CS2)c1`, the inhibition is -35.2% (inactive).
In the case of `CCCCOC(=O)C1C2C=C[C@]3(CN(C(C)c4ccc(OC)cc4)C(=O)[C@H]13)O2` (some centres undefined), the inhibition was 11.8% (inactive).
For the compound `CCC(CC)c1nnc(NC(=O)c2ccc3c(c2)OCO3)s1`, the inhibition is -53.7% (inactive).
Regarding `O=C(Nc1ccc(S(=O)(=O)N2CCCC2)cc1)c1ccc(CN2CCOCC2)cc1`, the inhibition is 44.6% (inactive).
With `CCOC(=O)CN1C(=O)S/C(=C\c2ccc3c(c2)OCO3)C1=O`, the inhibition was 16.9% (inactive).
For `CN(C)S(=O)(=O)c1cccc(C(=O)OCC(=O)Nc2sccc2C#N)c1`, the inhibition is 5.6% (inactive).
For the compound `CCN1CCN(Cc2ccc(NC(=O)c3ccc(C)c(NC(=O)c4ccnnc4)c3)cc2C(F)(F)F)CC1`, the inhibition was 3.7% (inactive).
Consider `COc1ccc(C(=O)NCCNc2ccccc2[N+](=O)[O-])cc1`, for which the inhibition is -34% (inactive).
For the compound `COc1ccc(C(O)(C(C)C)C(CN2CCOCC2)c2ccccc2)cc1` (centres undefined), the inhibition was 5.4% (inactive).
Turning to `CCOc1ccc(NC(=O)Nc2ccc(NC(C)=O)cc2)cc1`, the inhibition is -22.3% (inactive).
Under `c1ccc2c(c1)OCC(c1nn3c(Cn4nnc5ccccc54)nnc3s1)O2` (centres undefined) stands -10.7% (inactive); under `CCOC(=O)C1=C(N)Oc2cc(O)ccc2C1c1ccc(C)cc1` (centres undefined), -17.2% (inactive).
